Compound activity from PubChem BioAssay.
A selection: hits, their analogues and other compounds. The true share with any hit is near 7.8%.
HCV inhibitor = blocks hepatitis C virus; actives 3.4% (n = 340,000); Huh7.5.1 HCVcc-Cre infection, luciferase reporter, 44 h; Potency, µM (titrated, usually from 41.8 µM), inactives show at the highest dose activity change, negative = inhibition, hits mostly inhibitors; AID 651820; active means well fitted inhibition curve with a large enough effect; inconclusive means small, poorly fitted or top-dose-only effect, or another doubt; inactive means no such curve, though single readings can be large or run the other way; further: potency means the concentration at half of the fitted maximal effect
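Infectious HCV cell culture screen: compound-treated cells (1,000/well, pre-plated 4 h) are infected with HCVcc-Cre at roughly 0.5 moi and grown 44 h. Infection is quantified by luciferase signal after 15 min substrate incubation at room temperature.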
HCMV antiviral = inhibitors of human cytomegalovirus | HFF cells, HCMV-luciferase reporter, 72 h; hits give low values | activity change, negative = inhibition, % at 57.5 µM | AID 1259415 | actives 4.5% (n = 410,000); in the data active means activity change below about -60%; inconclusive means no clear call, values can overlap the other calls; inactive means above about -39%
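Cell-based, HFFs, 1000 cells/well, 16 h 37C; cpds in DMSO + HCMV-luc, MOI 1 PFU/cell; 72 h 37C; OneGlo luminescence after 5 min RT; norm. to buffer vs Salinomycin 10uM.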
VACV mCherry inh = inhibitors of vaccinia virus infection (mCherry reporter signal) | Vaccinia virus mCherry reporter infection, fluorescence | Potency, µM (titrated, usually from 36.5 µM), for inactives: top-dose activity change, negative = inhibition, hits mostly inhibitors | actives 0.63% (n = 310,000) | AID 720579; calls by dose curve; tested in A549 cells; further: potency means the concentration at half of the fitted maximal effect; nearly all actives have a fitted effect of over 35% in size
Marburg entry inh = blocks Marburg virus binding to or entry into cells | Marburg virus pseudotyped entry inhibition, cell reporter | Potency, µM (series often up to 37.8 µM), without a hit: at the highest dose activity change, negative = inhibition, usual class: inhibitors | actives 1.8% (n = 300,000); calls by dose curve; tested in HEK293 cells; further: potency means the concentration at half of the fitted maximal effect
LASV entry inh = Lassa virus entry inhibition. Lassa virus pseudotype entry inhibition, cell reporter. Potency, µM (series often up to 37.9 µM), for inactives: at the highest dose activity change, negative = inhibition, hits mostly inhibitors. actives 1.2% (n = 300,000). AID 540256; calls by dose curve; tested in HEK293 cells; further: potency means the concentration at half of the fitted maximal effect; nearly all actives have a fitted effect of over 50% in size
Vaccinia Venus = vaccinia inhibition (Venus reporter) | Vaccinia virus Venus reporter expression, fluorescence | Potency, µM (highest dose often 36.5 µM), without a hit: top-dose activity change, negative = inhibition, actives largely listed as inhibitors | actives 0.46% (n = 330,000) | AID 720580; calls by dose curve; tested in A549 cells; further: potency means the concentration at half of the fitted maximal effect; nearly all actives have a fitted effect of over 30% in size
An asterisk follows results filed as active; i = inactive; ? = inconclusive; nt = no result given; [ ] = dose if it differs, or a comment. On the % scale 0 is the no-effect control and ±100 the full control effect.

SMILES	HCV inhibitor	HCMV antiviral	VACV mCherry inh	Marburg entry inh	LASV entry inh	Vaccinia Venus
O=C(NCCc1ccc(Cl)cc1)C1CCC(=O)N(C2CCCCCC2)C1 (centres undefined)	1%	-61*	i	-6%[46.1 µM]	5%[46.1 µM]	-12%
CSc1nc(-c2ccc(Cl)cc2)c(C#N)c(=O)[nH]1	4%	-76*	i	12%[46.1 µM]	-17%	-4%
O=C(c1ccc(S(=O)(=O)Nc2ccc(F)cc2)cc1)N1CCN(c2ccccn2)CC1	?	-80*	-16%	?	?	-20%
CC(C)(C)c1ccc(/C=N/Nc2ccc(C(=O)O)cc2)cc1	6%	-76*	?	3.7µM*	2µM*	?
C=C(C)COc1ccc(-c2n[nH]c(C)c2-c2ccc(OC)cc2)c(O)c1	?	-106*	nt	?	?	10µM*
COc1cc(NC(=O)C2CCCN(S(=O)(=O)c3ccc4c(c3)oc(=O)n4C)C2)c(C(=O)O)cc1OC (centres undefined)	nt	-8	0%	-3%[46.1 µM]	19%[46.1 µM]	1%
O=C(CCN1C(=O)c2ccccc2S1(=O)=O)Nc1ccc(Cl)cc1	-3%	-78*	-15%	25%[46.1 µM]	-21%[46.1 µM]	-24%
Cc1ccc(OCC(=O)Nc2nnc(SCc3cc(=O)c4ccccc4[nH]3)s2)cc1	nt	14	0%	nt	3%[46.1 µM]	1%
O=C(CSc1nnc(COc2ccccc2)o1)Nc1cc(C(F)(F)F)ccc1Cl	nt	-2	-3%	-6%[46.1 µM]	-14%[46.1 µM]	1%
CCOC(=O)c1ccc(NC(=O)C(CC)Sc2nc3ccncc3[nH]2)cc1 (centres undefined)	nt	-2	i	2%[46.1 µM]	29%[46.1 µM]	-11%
C=CCn1c(-c2cccc(OC)c2OC)n[nH]c1=S	?	-70*	-9%	?	-26%	-9%
CCc1ccc(-n2nc(C)c3c(C)cc(=O)n(CC(=O)Nc4cc(Cl)ccc4OC)c32)cc1	nt	30	-5%	nt	0%[46.1 µM]	4%
O=C(NNC(=O)c1ccccc1O)c1ccc(-c2ccc([N+](=O)[O-])cc2)o1	?	?	10µM*	-5%[46.1 µM]	?	?
COc1nc(N2CCCCCC2)nc(N2CCCCCC2)n1	10µM*	?	nt	-9%	15%	nt
COc1cc(-c2nnc(SC/C=C/c3ccccc3)n2N)cc(OC)c1OC	-8%	24	6%	?	0%	11%
N#CC1=C2N=C(N)c3ccccc3N2C2=C(C(=O)CCC2)C1c1ccc(Cl)cc1 (centres undefined)	?	-91*	-17%	-30%	?	-15%
CCOC(=O)C1CCN(c2nc3c(S(=O)(=O)c4ccc(Br)cc4)nnn3c3ccsc23)CC1	nt	17	-14%	nt	-12%[46.1 µM]	-18%
Nn1c(SCc2cccc(Oc3ccccc3)c2)nnc1C(F)(F)F	14%	-73*	i	?	0%	-13%
O=C(c1ccc([N+](=O)[O-])s1)N1CCN(c2ccccn2)CC1	?	-61*	?	1%[46.1 µM]	0%	?
Cc1cc(C)cc([C@H]2C[C@]34CN(Cc5ccccc5)[S+](=O)([O-])[C@@H]3C[C@@H]2O4)c1	nt	nt	nt	nt	5%[46.1 µM]	nt
Cc1cc(N2CCN(S(=O)(=O)c3ccccc3)CC2)c2ccccc2n1	?	-88*	?	?	-6%	?
CCOC(=O)C(c1c(O)c2ccccc2oc1=O)c1c(O)c2ccccc2oc1=O	nt	-25	nt	nt	nt	nt
O=C(Nc1ccc(OCC(F)(F)C(F)F)c(C(F)(F)F)c1)c1ccccc1	10µM*	-39	-25%	-20%	-16%	?
CCNC(=O)C1(C)CCN(C(=O)c2ccccc2F)C1 (centres undefined)	nt	-98*	9%	nt	nt	-2%
O=[N+]([O-])c1ccc(NCc2ccc(Cl)cc2)c2ccncc12	6.3µM*	-9	-22%	?	-5%[46.1 µM]	1%
SMILES	HCV inhibitor	HCMV antiviral	VACV mCherry inh	Marburg entry inh	LASV entry inh	Vaccinia Venus
O=C(CSc1ncc(-c2ccc(F)cc2)n1Cc1ccco1)Nc1ccc2c(c1)OCO2	?	12	-19%	?	?	?
COc1ccc(/C=C2\Sc3ccc(C(=O)N4CCN(Cc5ccccc5)CC4)cc3N(C)C2=O)cc1OC	3.5µM*	-83*	nt	nt	nt	nt
Cc1nc(C)c(CC(=O)N2CCOc3ccc(CN4CCN(c5ccccn5)CC4)cc3C2)s1	nt	nt	?	nt	nt	-27%
CCc1cccc(NC(=O)C2CCCN2S(=O)(=O)c2ccc3nc(-c4ccccc4)[nH]c3c2)c1 (centres undefined)	nt	-60*	?	nt	-24%[46.1 µM]	?
CNC(=O)Nc1cccc(C(F)(F)F)c1	0%	-21	nt	0%	11%	nt
COc1cc(/C=C/C(=O)OCC(=O)N2CCCc3ccccc32)ccc1O	-27%	-15	-29%	1.3µM*	-26%	-22%
COc1ccc(C2=C(C)C(=O)N(Cc3ccc(C(=O)Nc4cccc(F)c4)cc3)S2(=O)=O)cc1	nt	-26	-20%	nt	-15%[46.1 µM]	-26%
COc1cccc(-c2nc(SCc3cc(=O)c4ccc(C)c(C)c4[nH]3)n[nH]2)c1	nt	-16	-6%	nt	-4%[46.1 µM]	-13%
O=C(N/N=C/c1[nH]c2ccccc2c1Cl)c1cccc(Br)c1	7.1µM*	-32	-10%	?	-12%[46.1 µM]	0%
COc1ccc(CC(=O)NCC2(c3ccc(OC)c(OC)c3)CCCC2)cc1	-8%	-3	-9%	?	5%	-8%
COc1ccccc1CN1CCC(CNC(=O)c2cnn(-c3ccc(Cl)cc3)c2C2CCN(C(=O)OC(C)(C)C)CC2)CC1	nt	-108*	?	nt	?	-23%
CCOC(=O)Cn1nnc(-c2ccc(OCC(C)C)cc2)n1	18%	9	nt	3%	11%	nt
CC(Oc1ccc(F)cc1)C(=O)Nc1cc(-c2ccc(F)c(F)c2)no1 (centres undefined)	nt	-27	-12%	4%[46.1 µM]	-8%[46.1 µM]	-10%
O=S(=O)(c1ccc(OC(F)(F)F)cc1)N1CCC(O)(c2cccc(C(F)(F)F)c2)CC1	8.9µM*	4	nt	nt	nt	nt
CN1C(=O)c2ccccc2NC(=O)[C@]12O[C@@H]2c1ccccc1	-3%	19	-12%	nt	nt	1%
CCC(=O)Nc1cc2c(cc1C(C)=O)OCCO2	?	40	nt	14%	-3%	11%
CCC(=O)Oc1cc(C(C)(C)C)cc2cc(-c3nc(-c4ccc(OC)cc4OC)no3)c(=O)oc12	nt	-39	-9%	nt	15%[46.1 µM]	2%
CC(=O)c1cc(C(=O)Nc2cc(C)cc(C)c2)c2ccccn12	nt	?	-9%	-12%[46.1 µM]	27%[46.1 µM]	-8%
